An excerpt weighted towards active compounds, which were near 1.4% of everything screened.
PKM2 act: increases activity of human pyruvate kinase M2; purified PKM2, Kinase-Glo ATP luminescence, activation; response scale: 0% is enzyme alone, no compound; Potency, µM (titrated, usually from 57.5 µM), without a hit: top-dose activation, hits mostly activators; 260,000 compounds, 0.34% hits; further: potency means the concentration at half of the fitted maximal effect; nearly all actives have a fitted effect of over 55% in size
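ATP formation by purified human PK-M2, quantified via coupled luciferase luminescence after 1 h at room temperature with 0.1 mM ADP and 0.5 mM PEP final.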
LDHA block: blocks human lactate dehydrogenase A. P00338. purified LDHA, NADH/diaphorase-resazurin fluorescence; stronger effect = lower value. activity change, % (values are at about 110 or 230 µM). 480,000 compounds, 0.15% hits; in the data active means activity change below about -30%; inconclusive means mostly about -25% to -30%;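 further: plate controls were DMSO wells for no effect and wells without enzyme for full effect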
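LDH5 2 nM; NADH 0.06 mM, pyruvate 0.2 mM; 200 mM Tris pH 7.4, EDTA, Tween-20; 5 min RT. Detection: diaphorase 0.133 mg/mL + resazurin 37 µM, fluorescence ex540/em590 at 0 and 20 min; normalized to enzyme-free and DMSO wells.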
TrxR1 substrate: rat thioredoxin reductase 1 substrate activity. O89049. purified TrxR1 substrate turnover, NADPH consumption readout. Potency, µM (top dose mostly 114 µM), for the others: at the top dose activity change, negative = substrate turnover. 390,000 compounds, 0.01% hits; further: potency means the concentration at half of the fitted maximal effect; nearly all actives have a fitted effect of over 50% in size
Target sequence (O89049 whole entry, looked up): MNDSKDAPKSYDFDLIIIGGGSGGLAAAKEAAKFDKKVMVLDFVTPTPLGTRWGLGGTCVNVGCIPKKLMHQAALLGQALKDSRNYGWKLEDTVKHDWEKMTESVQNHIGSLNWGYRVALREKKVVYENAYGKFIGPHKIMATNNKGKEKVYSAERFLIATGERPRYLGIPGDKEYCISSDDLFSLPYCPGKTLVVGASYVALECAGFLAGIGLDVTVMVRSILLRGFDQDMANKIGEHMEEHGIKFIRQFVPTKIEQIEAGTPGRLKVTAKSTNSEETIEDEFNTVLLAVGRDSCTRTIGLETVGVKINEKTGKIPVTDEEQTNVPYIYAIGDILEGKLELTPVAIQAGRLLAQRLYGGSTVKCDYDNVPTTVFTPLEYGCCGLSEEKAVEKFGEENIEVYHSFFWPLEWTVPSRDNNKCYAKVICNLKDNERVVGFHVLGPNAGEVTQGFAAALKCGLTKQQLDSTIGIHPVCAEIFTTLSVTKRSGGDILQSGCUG
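Rat TrxR1, dispensed at 90 nM, was prereduced with 400 uM NADPH (final) for 5 min at ~22 deg C, then incubated with compound 15 min before 400 uM selenite. A first-read NADPH fluorescence drop versus no-compound background flagged substrates.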
GLS inh: blocks human kidney-isoform glutaminase activity; GLS enzymatic activity, qHTS titration; Potency, µM (top dose mostly 45.5 µM), without a hit: top-dose activity change, negative = inhibition, usual class: inhibitors; 410,000 compounds, 0.21% hits; AID 624170; further: potency means the concentration at half of the fitted maximal effect
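Read-out is an Amplex red fluorescence increase coupled through glutamate oxidase and HRP, measured before and after 30 min room-temperature incubation. hKGA is in 45 mM KH2PO4 (pH 8.2) with 0.02% Tween-20; glutamine added as 1mM solution.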
IDH1 R132H inh: inhibitors of human mutant IDH1 R132H. O75874. IDH1-R132H enzyme, NADPH consumption, diaphorase/resazurin fluorescence. Potency, µM (titrated, usually from 76.6 µM), for the others: at the top dose activity change, negative = inhibition, actives largely listed as inhibitors. 390,000 compounds, 0.093% hits. AID 602179; further: potency means the concentration at half of the fitted maximal effect; nearly all actives have a fitted effect of over 65% in size
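IDH1-R132H (0.5 ug/mL dispensed) in pH 7.5 Tris buffer was preincubated 30 min with compound, then given a substrate mix of 0.016 mM NADPH and 2 mM alpha-KG for 80 min at room temperature; remaining NADPH was read by diaphorase/resazurin fluorescence.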
rTrxR1 inhibitor: inhibitors of rat thioredoxin reductase 1; O89049; recombinant rTrxR1, NADPH fluorescence consumption, selenite substrate; Potency, µM (series often up to 114 µM), for inactives: at the top dose activity change, negative = inhibition, most hits filed as inhibitors; 390,000 compounds, 1% hits; AID 588453; further: potency means the concentration at half of the fitted maximal effect; nearly all actives have a fitted effect of over 65% in size
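Rat TrxR1 (90 nM in the dispensed reagent) was pre-reduced with 400 uM NADPH for 5 min at room temperature, then incubated with compound for 15 min. After 400 uM selenite was added, NADPH fluorescence (Ex 340/Em 450 nm) was followed for 8 min.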
* = called active by the depositor; [ ] = another dose, or the depositor's remark. Unless noted, the call rests on the fitted dose curve; in most records, active means well fitted curve in the direction sought with a large enough effect; inconclusive means small, poorly fitted or top-dose-only effect, or another doubt; inactive means no such curve, though single readings can be large; an effect the other way counts as inactive or inconclusive. Unless noted, on the % scale 0 is the no-effect control and ±100 the full control effect.

For CS(=O)(=O)c1cccc(OCCOc2ccc(F)cc2)c1 the results were LDHA block 2.
Screening C#CCSc1nccc(-c2nn(-c3ccc(C)cc3)ccc2=O)n1 returned PKM2 act -9%, LDHA block 2, TrxR1 substrate 20%, GLS inh -7%, IDH1 R132H inh 8% and rTrxR1 inhibitor 79µM*.
CC1CCCCC1NC(=O)COC(=O)c1c2c(nc3ccccc13)/C(=C\c1ccco1)CC2 (stereo not given) was read as LDHA block 7, TrxR1 substrate -2%, GLS inh 11µM*, IDH1 R132H inh -4% and rTrxR1 inhibitor 14µM*.
Screening CCOC(=O)N1CCN(/[N+]([O-])=N/OCOC)CC1 returned LDHA block 1, TrxR1 substrate 4% and rTrxR1 inhibitor 15%.
For CCOC(=O)C1CCN([C@H]2CS(=O)(=O)C[C@@H]2S(=O)(=O)c2ccc(OC)cc2)CC1 the results were LDHA block 5.
For Cc1cc2nc3s/c(=C/c4ccc(-c5ccccc5C(=O)O)o4)c(=O)n3c2cc1C the results were LDHA block 4, TrxR1 substrate -8%, GLS inh inconclusive, IDH1 R132H inh 4% and rTrxR1 inhibitor -8%[57.1 µM].
`O=[N+]([O-])c1ccccc1OCCCOc1ccc(Cl)c2cccnc12` gave LDHA block 20.
For CCSc1nccc(-c2nn(-c3ccc(C)cc3)ccc2=O)n1 the results were PKM2 act 4%, LDHA block 0, TrxR1 substrate 7%, GLS inh -3%, IDH1 R132H inh 8% and rTrxR1 inhibitor 11%.
`O=C1CC(Nc2ccc(N3CCOCC3)cc2)C(=O)N1c1ccccc1F` (stereo not given) gave PKM2 act -11%, LDHA block 22, TrxR1 substrate 2%, GLS inh 5%, IDH1 R132H inh 2% and rTrxR1 inhibitor 79µM*.
`N#CC(C#N)=C1c2cc(S(=O)(=O)NCCO)ccc2-c2ccc(S(=O)(=O)NCCO)cc21` gave PKM2 act 1.3µM*, LDHA block 7, TrxR1 substrate 2%, GLS inh 4%, IDH1 R132H inh 8% and rTrxR1 inhibitor 3.5µM*.
O=C(O)COc1ccccc1-c1nc(-c2ccccc2)c(-c2ccccc2)[nH]1 was read as PKM2 act 0%[11.5 µM], LDHA block -43*, TrxR1 substrate 171%, GLS inh 7%, IDH1 R132H inh -3% and rTrxR1 inhibitor 29%.
COc1cc(-c2nnc3n2C(C)(C)Cc2cc(C)c(C)cc2-3)cc(OC)c1OC was read as LDHA block -4.
For Cc1cc(SCC(=O)Nc2ccc(F)c(F)c2F)nc2ccccc12 the results were LDHA block -34*.
`O=C(COc1ccc2ccccc2c1)Nc1cnc2ccccc2c1` gave LDHA block -33*.
`COc1cc(/C=C2/C(=O)c3cccc([N+](=O)[O-])c3C2=O)c(Br)cc1O` gave PKM2 act -50%, LDHA block 5, TrxR1 substrate -16%, GLS inh inconclusive, IDH1 R132H inh 3% and rTrxR1 inhibitor 28µM*.
N#Cc1ccccc1S(=O)(=O)N1CCN(CC(O)CN2CCOCC2)CC1 (stereo not given) was read as LDHA block -45*, TrxR1 substrate 4%, GLS inh 3%, IDH1 R132H inh 2% and rTrxR1 inhibitor 23%.
Cc1ccccc1-c1nn(-c2ccc(F)cc2F)cc1CNCCCN(C)C was read as PKM2 act 1%, LDHA block -1, TrxR1 substrate 6%[57.1 µM], GLS inh 10µM*, IDH1 R132H inh 11% and rTrxR1 inhibitor 13%[57.1 µM].
Screening O=C(CC1C(=O)NCCN1Cc1cccc(Oc2ccccc2)c1)NCCc1ccccn1 (stereo not given) returned PKM2 act 18%, LDHA block 5, TrxR1 substrate -6%[57.1 µM], GLS inh -16%, IDH1 R132H inh 6% and rTrxR1 inhibitor -13%[57.1 µM].
